# Hits are enriched below; roughly 1.5% of the tested compounds scored in any of these assays.
# Dyrk1A ADPGlo: inhibitors of rat Dyrk1A kinase. 310,000 tested, 0.43% active. inhibition, % at 12.5 µM. AID 504441. ADP-Glo luminescence, NFATc1 peptide; in the data active = inhibition above about 50%;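 note: plate controls were vehicle with enzyme for no effect and no enzyme for full effect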
# PP5 inh: PP5 (human) phosphatase inhibition; purified PP5c, OMFP substrate fluorescence; inhibition, % at 6.7 µM; 320,000 tested, 0.18% active;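 active = inhibition above the campaign's mean inhibition across all tested compounds plus 3 SD, cut at about 9.5% in these data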;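 note: 0% = DMSO only and 100% = 100 µM cantharidin control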
# Target sequence (P53041 whole entry, looked up): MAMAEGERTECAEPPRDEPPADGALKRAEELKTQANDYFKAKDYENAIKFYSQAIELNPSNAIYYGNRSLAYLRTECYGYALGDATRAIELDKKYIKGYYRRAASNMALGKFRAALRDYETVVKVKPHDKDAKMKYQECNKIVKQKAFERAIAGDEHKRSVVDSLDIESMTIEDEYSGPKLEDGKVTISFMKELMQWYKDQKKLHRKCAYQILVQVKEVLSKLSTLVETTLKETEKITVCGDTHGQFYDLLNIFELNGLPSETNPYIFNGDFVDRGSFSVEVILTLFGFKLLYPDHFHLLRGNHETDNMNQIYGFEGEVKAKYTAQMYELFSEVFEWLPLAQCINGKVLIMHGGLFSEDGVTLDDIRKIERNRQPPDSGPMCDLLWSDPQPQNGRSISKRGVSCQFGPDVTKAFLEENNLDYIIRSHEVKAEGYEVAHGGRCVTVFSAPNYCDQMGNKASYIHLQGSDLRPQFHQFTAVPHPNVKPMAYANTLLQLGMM
# PP1 inh: PP1-alpha (human) inhibition in PP5 counter-screen. purified PP1alpha, OMFP fluorescence. 320,000 tested, 0.9% active. inhibition, % at 6.7 µM. P62136;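 active = inhibition above the mean inhibition of all tested compounds plus 3 SD, computed separately for each screening campaign, cut at about 15% in these data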
# HIF act: HIF pathway transcriptional activation; U2OS HRE-luciferase reporter, luminescence; normalized: DMSO 0%, desferrioxamine 100%; 300,000 tested, 0.32% active; AID 1910; activation, % at 7.5 µM (by protocol);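 active = mean activation of at least 10% of the iron chelator positive control signal, with at least half of replicates also reaching 10%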
# STK33 kinase inh: inhibitors of human STK33 kinase; inhibition, % at 10 µM; purified STK33, MBP phosphorylation, ADP-Glo luminescence; Q9BYT3; 320,000 tested, 0.073% active;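 active = inhibition at or above 25%, using the most active replicate where run in duplicate; inactive = inhibition below 25%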
# PP5 inh confirm: PP5 (human) inhibition, confirmation. inhibition, % at 6.7 µM. Purified PP5, fluorogenic phosphatase substrate, fluorescence. AID 2331. 460 tested, 22% active. shares compounds with PP5 inh; in the data active = inhibition above about 9.5%
# PP1 inh counter: inhibits human PP1 phosphatase in PP5 counter-screen. shares compounds with PP5 inh. PP1 enzyme, fluorescent phosphatase substrate. inhibition, % at 6.7 µM. 460 tested, 4% active; in the data active = inhibition above about 16%
# * = called active by the depositor; . = no result shown.
SMILES,Dyrk1A ADPGlo,PP5 inh,PP1 inh,HIF act,STK33 kinase inh,PP5 inh confirm,PP1 inh counter
CCCOc1cc2c(C#N)c(N3CCCC3)nc(N)c2c(N)n1,-1,11*,4,-1,0,38*,3
COC(=O)CCC(=O)OC1(C)C(=O)C2=CN(CCN3CCOCC3)C(c3ccc(OC)cc3)=CC2=C(Br)C1=O (stereo not drawn),.,11*,2,0,1,37*,10
COc1cccc(C2C3=C(N=C4SCC(=O)N42)c2ccccc2CC3)c1OC (stereo not drawn),-1,2,0,0,0,.,.
Cc1nn(-c2ccccc2)c(C)c1C(=O)OCc1ccc(C#N)cc1,1,2,1,0,-1,.,.
CCCCN(CC)c1nc(N)c2c(N)nc(OCC)cc2c1C#N,-3,12*,5,0,-1,25*,2
C/C(=N\Nc1ccc(Cl)cc1)c1c(O)cc(C)oc1=O,-4,1,3,0,0,.,.
COc1cccc(CN2CC(C(=O)NCc3ccc(C)o3)CCC2=O)c1 (stereo not drawn),1,.,.,3,.,.,.
Cc1c(C(=O)Nc2ccc(F)cc2)c2ccccn2c1CCc1ccncc1,-1,1,1,0,1,.,.
CC(=O)Nc1ccc(Br)c(Cl)c1,.,11*,-2,0,-1,-6,-6
CC(C)=CC(=O)N1CCCc2ccccc21,-1,9.7*,7,0,-2,-4,-6
c1ccc(Oc2ccc(-c3ccn[nH]3)cc2)cc1,13,0,-3,2,-1,.,.
Oc1ccc(/C=N/Nc2cc(N3CCCC3)nc(N3CCCC3)n2)cc1,12,16*,3,0,0,37*,14
COC(C/C=C/[C@H](O)[C@@H](C)OCc1ccccc1)OC,-5,0,0,1,-2,.,.
CCCCOc1ccc(C(=O)Nc2ccc(N3CCN(C(C)=O)CC3)cc2)cc1,-3,12*,-7,-1,0,-4,-4
CCN1CCN(Cc2ccc(NC(=O)c3ccc(C)c(NC(=O)c4nccnc4N)c3)cc2C(F)(F)F)CC1,-2,1,1,2,2,.,.
COc1cccc(/C=N/Nc2cc(Cl)nc(C)n2)c1O,11,5,5,3,0,.,.
COc1ccccc1CC(=O)N(CCC1=CCCCC1)c1c(N)n(Cc2ccccc2)c(=O)[nH]c1=O,7,-1,-3,0,.,.,.
COC(=O)CCC(=O)OC1(C)C(=O)C=C2C=C(C3CC3)N(CC(C)C)C=C2C1=O (stereo not drawn),.,.,.,0,.,.,.
O=c1oc2ccc(Cl)cc2nc1/C=C(\O)c1cccs1,.,12*,1,2,-3,-4,-3
Cc1ccccc1S(=O)(=O)N(CC(O)CN1C(=O)NC(C)(C)C1=O)c1ccccc1 (stereo not drawn),-8,10*,3,0,-2,-5,-3
O=C(Nc1nccs1)c1cc2sccc2n1Cc1ccc(F)cc1,-5,10*,-1,0,-1,-6,-1
CCc1nnc2n1N=C(c1ccc(OC)cc1)CS2,6,1,2,3,10,.,.
CC(C)(C)NC(=O)c1ccc(NC(=O)c2ccccc2-c2ccccc2C(=O)O)cc1,1,10*,5,-1,-1,-8,-7
CNC(=S)N(CCc1c(C)[nH]c2ccccc12)Cc1cccnc1,-3,0,-7,1,1,.,.
NS(=O)(=O)c1ccc(NC2=CC(=O)C(=O)c3ccccc32)cc1,15,11*,1,-5,3,37*,7
SMILES,Dyrk1A ADPGlo,PP5 inh,PP1 inh,HIF act,STK33 kinase inh,PP5 inh confirm,PP1 inh counter
CC(C)CCn1c(N)c(S(=O)(=O)c2cccs2)c2nc3ccccc3nc21,-11,10*,3,-1,-2,7,4
Nc1nc(Nc2cccc(F)c2)nc(NCc2ccco2)c1[N+](=O)[O-],3,11*,3,0,3,3,5
COc1ccccc1NC(=O)CCC(=O)c1ccc(-c2ccccc2)cc1,-3,1,1,1,0,.,.
Cc1ccc(C(=O)c2oc3ccccc3c2N)cc1,5,2,0,2,-1,.,.
N#CC1=C(N)NC(SCc2ccccc2)=C(C#N)C12CCCCC2,-4,12*,-3,1,-3,1,3
CCOc1ccc(C2Nc3cccc4cccc(c34)N2)cc1OC,12,1,-3,0,1,.,.
C/C(=N/NC(=O)c1ccc(C)s1)c1cccnc1,6,.,.,0,0,.,.
COC(=O)C1(C)NC(c2ccc(O)cc2)C2C(=O)N(c3ccc(F)cc3)C(=O)C21 (stereo not drawn),.,10*,-4,-2,0,-7,-6
CCC1CCC2(CC1)NC(=O)N(CC(=O)c1c(C)[nH]c3ccccc13)C2=O (stereo not drawn),3,-4,-2,0,0,.,.
O=C1CC(C(=O)Nc2ccc(Cl)cc2)S/C(=N\N=C\c2ccco2)N1 (stereo not drawn),4,3,8,0,0,.,.
Cc1ccc(-c2cc(C(=O)NCc3cccs3)no2)cc1,-3,9.9*,-4,1,0,-3,-4
O=C(NC1(O)C(=O)c2ccccc2C1=O)c1ccccc1,36,15*,1,0,0,39*,13
CC(C)Sc1nsc2nc(=O)c(/C=C3\C=Nc4ccccc43)c(N)n12,11,14*,-4,1,0,0,1
O=C(NNC(=O)c1ccccc1O)c1ccc(S(=O)(=O)Nc2ccccc2)cc1,-4,0,-3,0,1,.,.
Cc1ccccc1NC(=O)Nc1ccccc1C(=O)NCc1ccccc1,-3,17*,0,0,.,-3,-2
Cc1ccc([N+](=O)[O-])cc1-c1ccc(/C=N/NC(=O)CN2CCOCC2)o1,5,12*,-1,0,0,-4,-7
CN(C)c1ccc(C(=O)Nc2nnc(C3=COCCO3)o2)cc1,-4,1,2,1,-1,.,.
Cc1onc(-c2ccccc2)c1C(=O)OCC(=O)Nc1ccc(OC(F)(F)F)cc1,.,9.7*,14,.,-1,7,6
CC(C)C(=O)Nc1cccc(C(=O)Nc2ccccc2C(=O)O)c1,-3,10*,-7,1,5,-6,-5
